# Data from PubChem BioAssay AID1029 (Sanford-Burnham Center for Chemical Genomics, 2008).
# The whole screen tested about 110,000 compounds, of which about 80 (0.07%) were called active.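 Rule for the calls: active = inhibition above the mean of the plate negative controls plus 5 SD (cut at about 13% in these data); inactive = the rest.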 The list comes from a sample in which actives are over-represented; it also holds similar structures and randomly drawn compounds.
# Assay: blockers of IgG-bead uptake by macrophages – imaging, J774A.1 cells, IgG beads, primary screen (AID 1029);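 note: phagocytic index as fraction of beads internalized from green versus red external bead signal; plate controls were DMSO negative control for no effect and cytochalasin-D positive control for full effect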
# Conditions: J774A.1 macrophage IgG-bead phagocytosis, at 5 µM, active compounds read high
row,Compound,inhibition
1,CCOC(=O)C(O)(c1ccc(N)c(OC)c1)C(F)(F)F (centres undefined),-1.1% (inactive)
2,CCOC(=O)C(O)(c1ccc(NC(=O)c2ccco2)c(OC)c1)C(F)(F)F (centres undefined),2.8% (inactive)
3,CN(C)C(=O)Oc1ccc(OCc2cccc[n+]2C)cc1,-2.17% (inactive)
4,O=c1[nH]c(=S)n(C2CC2)c(O)c1/C=N/N1CCOCC1,-3.16% (inactive)
